Data from PubChem BioAssay (EPA / NIEHS).
Several values for one entry are separate records, joined by “and”; a condition that tells them apart may be missing. Equal values may be shown once. Records with an inconclusive call do not appear. Some compounds were tested as several samples or in several runs, with calls that do not always agree. Activity calls are given as the source filed them. The calls were made as follows, unless noted: active = hit-call score of the fitted dose curve at least 0.9, where 1 is the maximum; inconclusive = response in the unintended direction; inactive = score below 0.9.

Legend:
[1] = target: human Thyroid hormone Receptor alpha (TRa), THRA (gene 7067) (UniProt P10827); test: ATG_hTRa_XSP2: Attagene TRANS-FACTORIAL Multi-Species (XSP2) HepG2 Assay for human Thyroid hormone Receptor alpha (TRa) (AID 2283838)
In short: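 Reporter transcripts were read by RT-PCR with fluorescent primer extension, HpaI digestion and capillary electrophoresis. These came from HepG2 cells carrying multiplexed TRa-Gal4 TRANS constructs, harvested 24 hours after dosing. The medium also held 6-alpha-fluorotestosterone (3 nM) and norgestrel (1.5 nM), and increases were fitted against DMSO.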

[2] = target: frog Thyroid hormone Receptor alpha (TRa), thra-a (gene 397942) (UniProt P15204); test: ATG_frTRa_XSP2: Attagene TRANS-FACTORIAL Multi-Species (XSP2) HepG2 Assay for frog Thyroid hormone Receptor alpha (TRa) (AID 2283839);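 as to AC50: AC50 reflects induction of frog TRa-driven reporter mRNA above DMSO baseline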
In short: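 Frog thyroid receptor alpha was tested as an exogenous NR-Gal4 fusion in transiently transfected HepG2 cells. After 24 h chemical treatment, reporter mRNA induction was quantified by RT-PCR and capillary electrophoresis, with gain-of-signal analysed relative to DMSO.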

[3] = target: human Thyroid hormone Receptor beta (TRb), THRB (gene 7068) (UniProt P10828); test: ATG_hTRb_XSP2: Attagene TRANS-FACTORIAL Multi-Species (XSP2) HepG2 Assay for human Thyroid hormone Receptor beta (TRb) (AID 2283840);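 also: actives raise reporter mRNA so potency reflects agonist-like gain of signal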
In short: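 In this cell-based multiplex, HepG2 liver cells carrying transfected GAL4-UAS reporter constructs are exposed to chemical for 24 hours, then reporter transcripts are measured by RT-PCR with capillary electrophoresis, scored as gain of signal against DMSO.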

[4] = test system: Sodium/Iodide Symporter (NIS), SLC5A5 (gene 6528); test: CPHEA_Stoker_NIS_Inhibition_RAIU: CPHEA's Radioactive Iodide Uptake (RAIU) Assay for Sodium/Iodide Symporter (NIS) Inhibition, Stoker and Laws Labs (AID 2283841)
In short: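 HEK293T cells stably expressing human NIS (hNIS-HEK293T-EPA) were exposed to test chemicals at 0.001–100uM (0.5% final DMSO) with 125I at a final 329pM in HBSS/10mM HEPES pH 7.4. After 2 hours at room temperature and ice-cold washes, intracellular 125I was counted as CPM and normalized to DMSO wells.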

[5] = CPHEA_Stoker_NIS_Cytotoxicity: Cytotoxicity Assessment for CPHEA's Radioactive Iodide Uptake (RAIU) Assay for Sodium/Iodide Symporter (NIS) Inhibition, Stoker and Laws Labs (AID 2283897);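 as to AC50: active means loss of ATP signal versus DMSO meaning cytotoxicity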
In short: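 hNIS-HEK293T-EPA human kidney cells were exposed for 2 hours at room temperature to test chemicals (0.001–100uM, 0.5% final DMSO) in HEPES-buffered HBSS, pH 7.4. Viability was read as ATP content by luciferase bioluminescence, loss of signal versus DMSO.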

[6] = target: PGR (gene 5241) (UniProt P06401); test: TOX21_PR_BLA_Followup_Agonist_ratio: Tox21 HEK293 Progesterone Receptor (PR) Agonism Beta-lactamase Follow-Up Assay, Ratio (AID 2283933)
In short: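 Beta-lactamase reporter readout: ratio of cleaved (ch2) to uncleaved (ch1) substrate after 2 h room-temperature loading, following 16 h compound exposure at 37C. Cells were PR-UAS-bla HEK293T in 2% charcoal-stripped FBS medium. Viability was multiplexed by CellTiter-Glo.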

[7] = target: PGR (gene 5241) (UniProt P06401); test: TOX21_PR_BLA_Followup_Antagonist_ratio: Tox21 HEK293 Progesterone Receptor (PR) Antagonism Beta-lactamase Follow-Up Assay, Ratio (AID 2283934);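 also: PR-UAS-bla HEK293T cells stimulated with 1 nM R5020 agonist for 16 hr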
In short: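 Readout is the blue/green (ch2/ch1) substrate cleavage ratio after 2 hours at room temperature, following 16 hr co-treatment of PR-bla HEK293T cells with compound and 1nM promegestone. Multiplexed CellTiter-Glo viability flags cytotoxicity; DMSO baseline.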

[8] = TOX21_PR_BLA_Followup_Agonist_viability: Viability Assessment in the Tox21 HEK293 Progesterone Receptor (PR) Agonism Beta-lactamase Follow-Up Assay (AID 2283935);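 also: signal loss means lower viability so actives are cytotoxic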
In short: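 Run multiplexed with the beta-lactamase FRET read, this endpoint measures ATP by CellTiter-Glo luminescence (30 min, room temperature). PR-UAS-bla HEK293T cells received compound 6 hr after plating and were then incubated 16 hr at 37C in 2% stripped serum.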

[9] = ATG_XTT_Cytotoxicity_XSP2: Cytotoxicity Assessment in the Attagene TRANS-FACTORIAL Multi-Species (XSP2) HepG2 Assay (AID 2283837)
In short: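 XTT-based cell number read-out in human HepG2 liver cells carrying transfected reporter units, measured 24 h after chemical dosing. Activity is signal loss versus DMSO baseline.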

[10] = CEETOX_H295R_OHPREG_noMTC: CeeTox H295R High-throughput Steroidogenesis Assay for OH-Pregnenolone (OHPREG), maximum tolerated concentration (MTC) filtered results only (AID 2283912; active = hit-call score of the fitted dose curve at least 0.9, where 1 is the maximum; inactive = score below 0.9); settings: actives raise or lower the signal
In short: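 Medium 17alpha-hydroxypregnenolone quantified by reverse-phase HPLC-MS/MS after 48 h chemical exposure of forskolin-prestimulated (10 uM, 48 h) H295R, 0.1% DMSO final. Fitting bidirectional relative to DMSO; no maximum-tolerated-concentration filtering applied.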

[11] = CEETOX_H295R_OHPROG_noMTC: CeeTox H295R High-throughput Steroidogenesis Assay for OH-Progesterone (OHPROG), maximum tolerated concentration (MTC) filtered results only (AID 2283914; active = hit-call score of the fitted dose curve at least 0.9, where 1 is the maximum; inactive = score below 0.9); settings: actives raise or lower the signal
In short: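 After 48 h forskolin (10 uM) prestimulation, H295R adrenal cells received test chemical in 0.1% DMSO for 48 h. Medium 17alpha-hydroxyprogesterone was MTBE-extracted and measured by HPLC-MS/MS; gain or loss relative to DMSO, no MTT-based MTC filtering.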

[12] = CEETOX_H295R_ANDR_noMTC: CeeTox H295R High-throughput Steroidogenesis Assay for Androstenedione (ANDR), maximum tolerated concentration (MTC) filtered results only (AID 2283915; active = hit-call score of the fitted dose curve at least 0.9, where 1 is the maximum; inactive = score below 0.9); settings: actives raise or lower the signal
In short: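 Androstenedione secreted into medium was measured by LC-MS/MS after MTBE extraction. Human adrenal H295R cells received 10 uM forskolin for 48 h before 48 h chemical exposure (0.1% DMSO). Gain or loss fitted against DMSO, including concentrations above the MTT-derived MTC.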

[13] = CEETOX_H295R_ESTRADIOL_noMTC: CeeTox H295R High-throughput Steroidogenesis Assay for Estradiol, maximum tolerated concentration (MTC) filtered results only (AID 2283919; active = hit-call score of the fitted dose curve at least 0.9, where 1 is the maximum; inactive = score below 0.9); settings: actives raise or lower the signal
In short: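 Readout: dansyl-derivatized estradiol quantified by LC-MS/MS in medium from H295R cells dosed 48 h (0.1% DMSO) following 48 h forskolin (10 uM) prestimulation. Gain or loss of signal fitted against DMSO; no MTC filtering applied.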

[14] = CEETOX_H295R_PROG_noMTC: CeeTox H295R High-throughput Steroidogenesis Assay for Progesterone (PROG), maximum tolerated concentration (MTC) filtered results only (AID 2283920; active = hit-call score of the fitted dose curve at least 0.9, where 1 is the maximum; inactive = score below 0.9); settings: actives raise or lower the signal
In short: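 Progesterone secreted into medium was measured by HPLC-MS/MS after MTBE extraction, following 48 h chemical exposure (0.1% DMSO) of forskolin-prestimulated (10 uM, 48 h) H295R adrenal cells. Gain or loss fitted against DMSO; no MTC filtering.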

[15] = CEETOX_H295R_ESTRONE_noMTC: CeeTox H295R High-throughput Steroidogenesis Assay for Estrone, maximum tolerated concentration (MTC) filtered results only (AID 2283921; active = hit-call score of the fitted dose curve at least 0.9, where 1 is the maximum; inactive = score below 0.9); settings: actives raise or lower the signal
In short: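 Estrone in spent medium, quantified by tandem MS following dansyl chloride derivatization, after 48 h chemical exposure (0.1% DMSO) of forskolin-prestimulated (10 uM, 48 h) H295R cells; concentrations not MTC-filtered, bidirectional fit against DMSO.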

[16] = CEETOX_H295R_TESTO_noMTC: CeeTox H295R High-throughput Steroidogenesis Assay for Testosterone (TESTO), maximum tolerated concentration (MTC) filtered results only (AID 2283924; active = hit-call score of the fitted dose curve at least 0.9, where 1 is the maximum; inactive = score below 0.9); settings: actives raise or lower the signal
In short: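 Medium testosterone, measured by HPLC-MS/MS after liquid-liquid extraction, was fitted in both directions relative to DMSO without MTC filtering. Adrenal H295R cells received 48 h chemical exposure (0.1% DMSO final) after 48 h forskolin (10 uM) prestimulation; viability by MTT.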

Measured: AC50

Sequence of human Thyroid hormone Receptor beta (TRb), THRB (gene 7068) (P10828 whole entry, looked up, the tested form may be a part): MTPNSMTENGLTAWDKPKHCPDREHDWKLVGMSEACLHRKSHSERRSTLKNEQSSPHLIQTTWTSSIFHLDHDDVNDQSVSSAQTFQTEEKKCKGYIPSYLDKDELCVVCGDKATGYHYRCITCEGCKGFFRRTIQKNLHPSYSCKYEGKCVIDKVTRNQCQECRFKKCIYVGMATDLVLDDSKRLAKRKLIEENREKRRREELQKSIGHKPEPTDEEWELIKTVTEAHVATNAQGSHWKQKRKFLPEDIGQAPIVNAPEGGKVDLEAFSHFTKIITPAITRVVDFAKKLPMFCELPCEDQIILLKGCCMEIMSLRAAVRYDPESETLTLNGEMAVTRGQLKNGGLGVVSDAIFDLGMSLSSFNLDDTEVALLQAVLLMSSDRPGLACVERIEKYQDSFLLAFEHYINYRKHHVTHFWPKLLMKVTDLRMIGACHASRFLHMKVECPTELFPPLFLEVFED
Sequence of PGR (gene 5241) (P06401 whole entry, looked up): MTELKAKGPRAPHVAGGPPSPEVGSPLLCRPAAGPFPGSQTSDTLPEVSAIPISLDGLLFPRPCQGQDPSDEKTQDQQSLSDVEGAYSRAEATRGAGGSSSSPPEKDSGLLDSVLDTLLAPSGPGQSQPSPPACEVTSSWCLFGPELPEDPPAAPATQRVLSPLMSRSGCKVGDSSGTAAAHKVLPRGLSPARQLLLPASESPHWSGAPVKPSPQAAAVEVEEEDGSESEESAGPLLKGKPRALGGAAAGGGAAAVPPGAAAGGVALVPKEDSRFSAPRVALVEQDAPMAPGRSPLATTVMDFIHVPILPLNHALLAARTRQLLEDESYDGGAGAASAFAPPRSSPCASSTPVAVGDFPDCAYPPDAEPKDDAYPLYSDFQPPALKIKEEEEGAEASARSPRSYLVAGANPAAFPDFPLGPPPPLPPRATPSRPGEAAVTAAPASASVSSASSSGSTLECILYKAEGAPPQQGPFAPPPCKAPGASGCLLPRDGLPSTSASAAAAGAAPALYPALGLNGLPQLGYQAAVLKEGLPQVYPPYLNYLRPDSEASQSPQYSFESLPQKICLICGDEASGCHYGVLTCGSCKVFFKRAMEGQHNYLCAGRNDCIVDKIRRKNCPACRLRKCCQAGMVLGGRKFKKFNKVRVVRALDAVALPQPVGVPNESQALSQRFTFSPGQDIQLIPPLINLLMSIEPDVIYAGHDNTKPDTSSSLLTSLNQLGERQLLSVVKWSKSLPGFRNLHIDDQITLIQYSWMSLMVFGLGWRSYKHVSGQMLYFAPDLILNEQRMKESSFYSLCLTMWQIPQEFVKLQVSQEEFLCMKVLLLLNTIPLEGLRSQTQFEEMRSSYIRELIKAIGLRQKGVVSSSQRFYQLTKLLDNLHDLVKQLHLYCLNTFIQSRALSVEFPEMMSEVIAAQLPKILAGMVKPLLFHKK
Sequence of human Thyroid hormone Receptor alpha (TRa), THRA (gene 7067) (P10827 whole entry, looked up, the tested form may be a part): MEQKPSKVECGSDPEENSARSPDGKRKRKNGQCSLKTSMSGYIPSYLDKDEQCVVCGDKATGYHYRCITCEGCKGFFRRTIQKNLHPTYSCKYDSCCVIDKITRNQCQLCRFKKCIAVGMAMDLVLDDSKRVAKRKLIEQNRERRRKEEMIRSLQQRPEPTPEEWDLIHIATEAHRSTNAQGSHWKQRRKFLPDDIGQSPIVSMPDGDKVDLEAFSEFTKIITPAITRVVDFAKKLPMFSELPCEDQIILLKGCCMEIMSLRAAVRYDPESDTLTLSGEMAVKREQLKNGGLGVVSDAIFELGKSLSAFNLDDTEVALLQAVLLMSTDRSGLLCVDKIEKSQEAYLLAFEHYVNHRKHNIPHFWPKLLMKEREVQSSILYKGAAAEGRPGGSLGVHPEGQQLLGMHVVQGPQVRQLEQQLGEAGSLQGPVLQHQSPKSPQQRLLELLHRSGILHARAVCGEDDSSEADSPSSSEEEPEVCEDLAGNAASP
Sequence of frog Thyroid hormone Receptor alpha (TRa), thra-a (gene 397942) (P15204 whole entry, looked up, the tested form may be a part): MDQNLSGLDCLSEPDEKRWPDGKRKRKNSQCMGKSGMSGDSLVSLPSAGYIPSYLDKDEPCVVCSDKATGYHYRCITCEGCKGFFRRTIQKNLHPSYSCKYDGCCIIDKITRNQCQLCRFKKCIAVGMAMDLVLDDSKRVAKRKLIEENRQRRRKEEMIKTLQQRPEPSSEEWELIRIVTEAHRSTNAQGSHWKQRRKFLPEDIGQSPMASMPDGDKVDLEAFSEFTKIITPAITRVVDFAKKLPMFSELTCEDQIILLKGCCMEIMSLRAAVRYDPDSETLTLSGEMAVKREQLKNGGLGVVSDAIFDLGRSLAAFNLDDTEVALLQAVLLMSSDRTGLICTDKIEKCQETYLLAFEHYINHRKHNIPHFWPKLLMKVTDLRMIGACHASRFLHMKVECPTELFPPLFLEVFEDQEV

O=C1C2(Cl)C3(Cl)C4(Cl)C(Cl)(Cl)C5(Cl)C3(Cl)C1(Cl)C5(Cl)C24Cl (stereo unspecified)
inactive: [1] | [2] | [4] | [5] | [6]
active: [3] 10 µM | [7] 63 µM | [8] 66.2 µM

Oc1ccc(-c2ccccc2)cc1
active: [7] 29.5 µM
inactive: [9] | [1] | [2] | [3] | [8]

CC1(C)Cc2cccc(O)c2O1
inactive: [4]

CC(C)C1CCC(Cc2ccc(Cl)cc2)C1(O)Cn1cncn1 (stereo unspecified)
inactive: [1] | [2] | [3]
active: [9] 42.8 µM | [4] 20 µM | [5] 87.6 µM | [7] 15.8 µM | [8] 75.5 µM

Cc1ccc2ccccc2c1C
inactive: [4]

CC(C)c1cccc(C(C)C)c1O
inactive: [4] | [5]

CC(C)(c1ccc(OCC2CO2)cc1)c1ccc(OCC2CO2)cc1 (stereo unspecified)
inactive: [4] | [5]

CC(=O)c1cc(C(C)(C)C)cc2c1CCC2(C)C
inactive: [4] | [5]

Oc1c(I)cc(I)cc1I
active: [9] 69.1 µM | [1] 26 µM | [2] 26.5 µM and 25.7 µM | [3] 56.1 µM and 16.2 µM

O=C(O)C(F)(F)C(F)(F)C(F)(F)C(F)(F)C(F)(F)C(F)(F)C(F)(F)C(F)(F)C(F)(F)C(F)(F)F
inactive: [4]

Cc1ccccc1C(=O)Nc1cccc(OC(C)C)c1
inactive: [4] | [5]

CC(=O)C=C(C)C
inactive: [9] | [1] | [2] | [3]

O=C(O)CCC(F)(C(F)(F)F)C(F)(F)F
inactive: [4]

CC12CC1(C)C(=O)N(c1cc(Cl)cc(Cl)c1)C2=O (stereo unspecified)
inactive: [1] | [2] | [3] | [6] | [7] | [8]
active: [3] 63.2 µM

CC1(C)CCC(Cc2ccc(Cl)cc2)C1(O)Cn1cncn1 (stereo unspecified)
active: [7] 16.8 µM
inactive: [1] | [3] | [4] | [5] | [8]

O=S(=O)(c1ccc(Cl)cc1)c1ccc(Cl)cc1
inactive: [9] | [1] | [2] | [5]
active: [3] 19.8 µM | [4] 9.92 µM

Clc1ccc(C2(Cn3cncn3)CC(Br)CO2)c(Cl)c1 (stereo unspecified)
active: [2] 5.44 µM | [7] 37.7 µM
inactive: [9] | [1] | [2] | [3] | [4] | [5] | [8]

CC(C)(C)c1cc(O)ccc1O
inactive: [1] | [2] | [3]

CC(C)(C)CC(C)(C)c1ccc(O)cc1
inactive: [2] | [3] | [4] | [5]

C[C@H]1CCCC(=O)CCC/C=C/c2cc(O)cc(O)c2C(=O)O1
active: [5] 83.8 µM | [11] 2.3 µM | [12] 77.4 µM | [14] 3.94 µM | [15] 36.3 µM | [16] 82.8 µM | [7] 14.4 µM
not listed: [2] | [6]
inactive: all other assays above

[O-][Cl+2]([O-])O
inactive: [4] | [5]

C[C@]12CC[C@H](O)CC1=CC[C@@H]1[C@@H]2CC[C@]2(C)C(=O)CC[C@@H]12
active: [7] 16.1 µM
inactive: [3] | [8]
